Measured values from PubChem BioAssay (Tox21).
Values without a mark were called inactive. Records with an inconclusive call do not appear. Entries that show only a call come without a potency. Calls of active or inactive are those of the source. Unless noted, calls come from the whole dose curve; as a rule, active = well fitted curve in the direction sought with a large enough effect in the repeat runs; inconclusive = weak or mixed curves; inactive = no such curve, though single readings can be large; an effect the other way counts as inactive or inconclusive.

Assays:
[1] = molecular target: Luciferin 4-monooxygenase (Photinus pyralis) (UniProt P08659); assay: qHTS assay to identify small molecule inhibitors of firefly luciferase (AID 1224835); note: nearly all actives have a fitted effect of over 25% in size
In short: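 Quantitative HTS format; KM concentrations of both substrates. Purified P. pyralis FLuc activity quantified from luminescence images.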

[2] = qHTS assay to identify small molecule agonists of the constitutive androstane receptor (CAR) signaling pathway - cell viability counter screen (AID 1224836); note: nearly all actives have a fitted effect of over 45% in size; note: potency is the fitted concentration of half-maximal effect
In short: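 Double-stable HepG2 hepatoma cells (hCAR plus CYP2B6-2.2kb) are treated for 23 h at 37 C with test compounds in 15-point concentration series. PK11195 at 0.75 uM final is co-added. Cell viability is quantified by CellTiter-Fluor.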

[3] = qHTS assay to identify small molecule antagonists of the constitutive androstane receptor (CAR) signaling pathway - cell viability counter screen (AID 1224837); note: nearly all actives have a fitted effect of over 45% in size; note: potency is the fitted concentration of half-maximal effect
In short: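 Cells are seeded, rested 4 hr at 37 C/5% CO2, dosed with compound (15-point series) and 50 nM CITCO, incubated a further 23 hr, and then CellTiter-Fluor reagent is added before fluorescence is read. The line is HepG2 with stable hCAR and CYP2B6-2.2kb.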

[4] = molecular target: Nuclear receptor subfamily 1 group I member 3 (Homo sapiens) (UniProt Q14994); assay: qHTS assay to identify small molecule agonists of the constitutive androstane receptor (CAR) signaling pathway (AID 1224839);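 note: HepG2 cells stably carrying human CAR and a CYP2B6 luciferase reporter; nearly all actives have a fitted effect of over 15% in size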
In short: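 Readout: firefly luciferase luminescence via ONE-Glo. System: HepG2 double-stable for hCAR and CYP2B6-2.2kb. Conditions: 15-point compound titration, PK11195 at 0.75 uM final, 24 h incubation.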

[5] = molecular target: Thyrotropin receptor (Homo sapiens) (UniProt P16473); assay: qHTS assay to identify small molecule agonists of the thyroid stimulating hormone receptor (TSHR) signaling pathway (AID 1224843; calls by dose curve; note: nearly all actives have a fitted effect of over 45% in size)
In short: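 Using 15 concentrations per compound in triplicate, cAMP production was monitored in TSHR-HEK293 cells after 30 min compound incubation at RT; HTRF reagents followed, with fluorescence intensity recorded after 1 h.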

[6] = qHTS assay to identify small molecule agonists of the hypoxia (HIF-1) signaling pathway - cell viability counter screen (AID 1224844; calls by dose curve; note: nearly all actives have a fitted effect of over 50% in size; note: potency is the fitted concentration of half-maximal effect)
In short: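 Viability counter screen: HRE-bla ME-180 cells plated 5 hrs before compound addition, treated 17 hrs at 37C and 5% CO2, then CellTiter-Glo added after the FRET reporter read; luminescence after 30 min.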

[7] = qHTS assay to identify small molecule agonists of H2AX (AID 1224845; active = well fitted activation curve with a large enough effect in the signal ratio in the repeat runs, not every such curve was filed as active; the % refers to the signal ratio; note: potency is the fitted concentration of half-maximal effect)
In short: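 Wild-type CHO-K1 cells plated overnight, then exposed 3 hr at 37C to compounds at 15 concentrations (0.76% DMSO). Lysed, then HTRF anti-pH2AX(S139)-cryptate/anti-H2AX-d2 detection after 24 hr at room temperature; emissions 665 and 620 nm.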

[8] = qHTS assay to identify small molecule agonists of the hypoxia (HIF-1) signaling pathway (AID 1224846; active = well fitted activation curve with a large enough effect in the signal ratio in the repeat runs, not every such curve was filed as active; the % refers to the signal ratio)
In short: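 Agonist mode reporter screen. ME-180 cells stably expressing bla under HRE control received test compounds in DMSO for 17 hrs (37C, 5% CO2), and beta-lactamase activity was then detected with the CCF4-AM FRET substrate.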

[9] = qHTS assay to identify small molecule agonists of H2AX - cell viability counter screen (AID 1224847; calls by dose curve; note: top concentration of the series differs between compounds; nearly all actives have a fitted effect of over 30% in size)
In short: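 For this counter screen, overnight-attached CHO-K1 cells received test compounds (15 concentrations, 0.76% DMSO final); 3 hr later at 37C, CellTiter-Glo reagent was added and luminescence recorded after 30 min at room temperature.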

[10] = qHTS RealTime-Glo MT Cell Viability Assay in HepG2 cells - 24 hour (AID 1224867); note: nearly all actives have a fitted effect of over 50% in size; note: potency is the fitted concentration of half-maximal effect
In short: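 Tox21 10K library screened in qHTS format on HepG2 cells carrying RealTime-Glo reagents. Compounds were added after a 5 h preincubation, and the luminescent signal from continuous culture was measured repeatedly during 40 h treatment.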

[11] = A CellTox Green Cytotoxicity Assay to monitor cytotoxicity in HEK293 cells - 0 hour (AID 1224869); note: nearly all actives have a fitted effect of over 50% in size
In short: (§1)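 Dead-cell fluorescence measured kinetically: asymmetric cyanine dye, HEK293, 600 cells/well, 5 h settle, 23 nL cpd/DMSO, 37 C, reads 0–40 h every 8 h.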

[12] = A CellTox Green Cytotoxicity Assay to monitor cytotoxicity in HEK293 cells - 40 hour (AID 1224871); note: nearly all actives have a fitted effect of over 45% in size; note: potency is the fitted concentration of half-maximal effect
In short: as §1

[13] = qHTS assay to identify small molecule antagonists of the estrogen related receptor signaling pathway with the pleiotropic PPARgamma coactivator (PGC) from Tox21 10K library (AID 1224841; call rule not given here; note: actives are mostly falling curves and most rising ones were filed inactive; nearly all actives have a fitted effect of over 50% in size)
In short: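 Cells stably carrying the PGC/ERR reporter, seeded at 2,000 per well, received pin-transferred compounds 6 h post-plating. Exposure lasted 18 h at 37 C. Signal: One-Glo luminescence.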

[14] = qHTS assay to identify small molecule agonists of the estrogen related receptor signaling pathway with the pleiotropic PPARgamma coactivator (PGC) from Tox21 10K library (AID 1224842); note: nearly all actives have a fitted effect of over 15% in size; note: potency is the fitted concentration of half-maximal effect
In short: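 PGC/ERR reporter cells (NTP line) were seeded 2,000 per well, rested 6 h at 37 C/5% CO2, then pin-dosed with compounds in DMSO for 18 h at 37 C; luciferase read by One-Glo luminescence after 30 min at room temperature.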

[15] = qHTS assay to identify small molecule antagonists of the estrogen related receptor (ERR) signaling pathway from Tox21 library (AID 1224848); note: nearly all actives have a fitted effect of over 50% in size; note: potency is the fitted concentration of half-maximal effect
In short: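 Tox21 10K compounds in DMSO tested for ERR pathway antagonism in NTP's ERR cell line; 18 h, 37 C exposure; ONE-Glo luminescence.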

[16] = qHTS assay to identify small molecule agonists of the estrogen related receptor (ERR) signaling pathway from Tox21 library (AID 1224849; calls by dose curve; note: nearly all actives have a fitted effect of over 15% in size); settings: ERR reporter cell line, ONE-Glo luciferase, 18 h; at 92.4 µM (top of the series) unless noted
In short: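 Quantitative HTS in agonist format: NTP ERR cell line, compounds transferred in DMSO after 6 h plating, 18 h incubation at 37 C, ONE-Glo luminescence endpoint.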

[17] = qHTS RealTime-Glo MT Cell Viability Assay in HEK293 cells - 32 hour (AID 1224868); note: nearly all actives have a fitted effect of over 50% in size; note: potency is the fitted concentration of half-maximal effect; for activity change, negative = cytotoxic: top concentration of the series differs between compounds
In short: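 Luminescence generated by NanoLuc from substrate produced by living HEK293 cells served as the viability signal. Each value reflects the reading at its stated time point during continuous 40 h compound exposure at 37 C.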

[18] = molecular target: Nuclear receptor subfamily 1 group I member 3 (Homo sapiens) (UniProt Q14994); assay: qHTS assay to identify small molecule antagonists of the constitutive androstane receptor (CAR) signaling pathway (AID 1224838);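 note: HepG2 cells stably expressing hCAR with CYP2B6 luciferase reporter stimulated by CITCO; nearly all actives have a fitted effect of over 40% in size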; note: potency is the fitted concentration of half-maximal effect
In short: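 Luminescence from a CYP2B6-2.2kb promoter reporter in hCAR-expressing HepG2 cells reflects CAR signaling. Cells received compounds at 15 concentrations and 50 nM CITCO (final), then incubated 24 h at 37 C/5% CO2.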

[19] = qHTS assay to identify small molecule antagonists of the estrogen related receptor signaling pathway with the pleiotropic PPARgamma coactivator (PGC) from Tox21 10K library - cell viability counter screen (AID 1224840; active = well fitted cell-killing curve with a large enough effect in the repeat runs, not every such curve was filed as active; note: nearly all actives have a fitted effect of over 40% in size; note: potency is the fitted concentration of half-maximal effect)
In short: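 Cell viability is measured by CellTiter-Fluor fluorescence in PGC/ERR cells that receive compounds after a 6-hour attachment period and are then incubated 17.5 hours at 37 C.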

[20] = qHTS RealTime-Glo MT Cell Viability Assay in HepG2 cells - 40 hour (AID 1224870); note: nearly all actives have a fitted effect of over 50% in size
In short: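 HepG2 cells mixed with RealTime-Glo MT reagents (NanoLuc plus cell-permeant prosubstrate) were seeded at 600 cells/well, incubated 5 h at 37 C/5% CO2, then pinned with compounds in DMSO; nonlytic luminescence tracked viability during 40 h treatment.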

Thyrotropin receptor (Homo sapiens), sequence (P16473 whole entry, looked up): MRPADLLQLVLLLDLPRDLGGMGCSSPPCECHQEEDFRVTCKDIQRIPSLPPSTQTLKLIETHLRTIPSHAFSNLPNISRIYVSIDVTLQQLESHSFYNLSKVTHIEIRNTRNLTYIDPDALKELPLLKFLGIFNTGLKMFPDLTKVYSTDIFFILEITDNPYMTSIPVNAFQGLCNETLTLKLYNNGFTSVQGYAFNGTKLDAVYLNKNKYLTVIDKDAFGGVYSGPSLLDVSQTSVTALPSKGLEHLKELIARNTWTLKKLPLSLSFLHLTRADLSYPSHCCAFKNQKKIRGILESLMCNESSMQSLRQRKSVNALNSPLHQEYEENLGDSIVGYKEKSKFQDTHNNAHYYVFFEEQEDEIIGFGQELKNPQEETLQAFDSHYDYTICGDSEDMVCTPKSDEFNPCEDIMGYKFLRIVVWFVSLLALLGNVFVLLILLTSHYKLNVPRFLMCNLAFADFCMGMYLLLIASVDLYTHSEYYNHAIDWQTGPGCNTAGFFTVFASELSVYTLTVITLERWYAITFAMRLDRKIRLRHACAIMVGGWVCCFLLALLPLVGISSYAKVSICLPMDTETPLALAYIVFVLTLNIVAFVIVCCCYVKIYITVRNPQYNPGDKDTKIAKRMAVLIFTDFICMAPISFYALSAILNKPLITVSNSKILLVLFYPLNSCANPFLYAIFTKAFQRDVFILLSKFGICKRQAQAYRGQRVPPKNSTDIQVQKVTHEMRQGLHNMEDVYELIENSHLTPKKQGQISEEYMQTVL
Nuclear receptor subfamily 1 group I member 3 (Homo sapiens), sequence (Q14994 whole entry, looked up): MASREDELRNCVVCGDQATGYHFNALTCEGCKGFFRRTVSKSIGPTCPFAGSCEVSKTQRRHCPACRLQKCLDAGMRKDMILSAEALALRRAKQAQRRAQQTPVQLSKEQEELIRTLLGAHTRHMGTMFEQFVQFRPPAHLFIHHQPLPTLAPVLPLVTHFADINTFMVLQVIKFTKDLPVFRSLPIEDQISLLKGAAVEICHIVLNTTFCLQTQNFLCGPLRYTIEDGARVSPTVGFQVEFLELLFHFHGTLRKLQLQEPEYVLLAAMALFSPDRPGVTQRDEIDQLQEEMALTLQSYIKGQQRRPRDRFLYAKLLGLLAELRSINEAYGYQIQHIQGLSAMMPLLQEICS
Luciferin 4-monooxygenase (Photinus pyralis), sequence (P08659 whole entry, looked up): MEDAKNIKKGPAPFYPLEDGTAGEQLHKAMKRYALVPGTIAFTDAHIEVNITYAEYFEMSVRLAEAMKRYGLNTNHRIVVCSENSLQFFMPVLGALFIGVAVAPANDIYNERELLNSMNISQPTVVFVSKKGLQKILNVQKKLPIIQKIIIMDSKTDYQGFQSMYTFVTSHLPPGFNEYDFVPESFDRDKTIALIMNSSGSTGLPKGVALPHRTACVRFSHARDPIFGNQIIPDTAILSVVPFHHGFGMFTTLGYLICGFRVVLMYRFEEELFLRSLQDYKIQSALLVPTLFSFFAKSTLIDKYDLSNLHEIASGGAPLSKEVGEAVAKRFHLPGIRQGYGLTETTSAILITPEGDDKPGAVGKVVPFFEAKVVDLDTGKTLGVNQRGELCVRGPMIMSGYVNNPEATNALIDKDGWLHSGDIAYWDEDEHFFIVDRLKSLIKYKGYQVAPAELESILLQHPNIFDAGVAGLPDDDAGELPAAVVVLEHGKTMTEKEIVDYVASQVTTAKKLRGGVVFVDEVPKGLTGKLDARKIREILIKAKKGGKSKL

## CC(=O)c1ccccc1N
[1]
  Potency: inactive
[2]
  Potency: inactive
[3]
  Potency: inactive
[4]
  Potency: inactive
[5]
  Potency: inactive
[6]
  Potency: inactive
[7]
  Potency: inactive
[8]
  outcome: inactive
[9]
  Potency: inactive
[10]
  Potency: inactive
[11]
  Potency: inactive
[12]
  Potency: inactive

## Cc1nc(Nc2ncc(C(=O)Nc3c(C)cccc3Cl)s2)cc(N2CCN(CCO)CC2)n1
[1]
  Potency: inactive
[2]
  Potency: 7.5 µM (active)
[4]
  Potency: inactive
[13]
  Potency: inactive
[14]
  Potency: 0.0944 µM (active)
[5]
  Potency: inactive
[6]
  Potency: inactive
[7]
  Potency: 55.2 µM (active)
[8]
  outcome: inactive
[15]
  Potency: 8.41 µM (active)
[16]
  activity change, positive = activation: -44.6% [at 42.5 µM]
[17]
  Potency: 30.1 µM (active)
[11]
  Potency: inactive
[12]
  Potency: inactive

## CCOC(=O)CC(C)O (stereo unspecified)
[1]
  Potency: inactive
[3]
  Potency: inactive
[18]
  Potency: inactive
[4]
  Potency: inactive
[19]
  Potency: inactive
[13]
  Potency: inactive
[14]
  Potency: inactive
[5]
  Potency: inactive
[7]
  Potency: inactive
[8]
  outcome: inactive
[9]
  Potency: inactive
[15]
  Potency: inactive
[16]
  activity change, positive = activation: -9.04%
[10]
  Potency: inactive
[17]
  Potency: inactive
[20]
  Potency: inactive
[12]
  Potency: inactive

## CC(=O)Nc1ccc(O)cc1
[1]
  Potency: inactive
[2]
  Potency: inactive
[3]
  Potency: inactive
[19]
  Potency: inactive
[6]
  Potency: inactive
[9]
  Potency: inactive
[10]
  Potency: inactive
[17]
  Potency: inactive
[11]
  Potency: inactive
[20]
  Potency: inactive
[12]
  Potency: inactive

## COCC(=O)O[C@]1(CCN(C)CCCc2nc3ccccc3[nH]2)CCc2cc(F)ccc2[C@@H]1C(C)C
[1]
  Potency: inactive
[3]
  Potency: 29.8 µM (active)
[18]
  Potency: 29.8 µM (active)
[4]
  Potency: inactive
[19]
  Potency: 29.8 µM (active)
[5]
  Potency: inactive
[6]
  Potency: 16.9 µM (active)
[7]
  Potency: 49.2 µM (active)
[10]
  Potency: 13.4 µM (active)
[17]
  Potency: 6.74 µM (active)
[11]
  Potency: inactive
[12]
  Potency: 19 µM (active)

## CC(COC(=O)c1ccccc1)OC(=O)c1ccccc1 (stereo unspecified)
[1]
  Potency: inactive
[3]
  Potency: inactive
[18]
  Potency: inactive
[4]
  Potency: inactive
[19]
  Potency: inactive
[13]
  Potency: inactive
[14]
  Potency: inactive
[5]
  Potency: inactive
[6]
  Potency: inactive
[7]
  Potency: inactive
[8]
  outcome: inactive
[9]
  Potency: inactive
[15]
  Potency: inactive
[16]
  activity change, positive = activation: 6.72%
[10]
  Potency: inactive
[17]
  Potency: inactive
[11]
  Potency: inactive
[20]
  Potency: inactive
[12]
  Potency: inactive

## C=C/C=C/C=C/CCCCC
[1]
  activity change, negative = inhibition: 0.374% [at 23.6 µM]
[2]
  viability change, negative = cytotoxic: -0.14% [at 19 µM]
[3]
  activity change, negative = cytotoxicity: -1.33% [at 19 µM]
[14]
  activation: 0.0738% [at 19 µM]
[5]
  activation: -9.38% [at 19 µM]
[6]
  activity change, negative = cytotoxicity: -12% [at 15.8 µM]
[7]
  activation (H2AX phosphorylation): 0.418% [at 31.6 µM]
[8]
  activation: 0.434% [at 15.8 µM]
[9]
  activity change, negative = cytotoxicity: -1.43% [at 31.6 µM]
[15]
  activity, negative = inhibition: 3.04% [at 19 µM]
[16]
  activity change, positive = activation: 1.56% [at 19 µM]
[10]
  activity change, negative = cytotoxicity: -0.964% [at 15.8 µM]
[17]
  activity change, negative = cytotoxic: 0.818% [at 15.8 µM]
[11]
  cytotoxicity: -0.619% [at 15.8 µM]
[20]
  activity change, negative = cytotoxic: 24.6% [at 15.8 µM]
[12]
  cytotoxicity increase: 10.9% [at 15.8 µM]
